What was measured:
Experiment in all cases: DAPPL (digital affinity profiling via proximity ligation, sequencing); 10 mM Tris-HCl pH 7.5, 50 mM NaCl, 1 mM DTT, 4% glycerol, room temperature, 30 min; GST-TFs on glutathione beads, 16-mer random dsDNA library, 0.1% formaldehyde crosslink after washing; high values mean tight binding
Conditions in all cases: protein: recombinant; tags: N-terminal GST; dsDNA, one strand shown
FLI1 = molecular target: T1, FLI1 (Homo sapiens, UniProt Q01543 1-452)
T1 sequence: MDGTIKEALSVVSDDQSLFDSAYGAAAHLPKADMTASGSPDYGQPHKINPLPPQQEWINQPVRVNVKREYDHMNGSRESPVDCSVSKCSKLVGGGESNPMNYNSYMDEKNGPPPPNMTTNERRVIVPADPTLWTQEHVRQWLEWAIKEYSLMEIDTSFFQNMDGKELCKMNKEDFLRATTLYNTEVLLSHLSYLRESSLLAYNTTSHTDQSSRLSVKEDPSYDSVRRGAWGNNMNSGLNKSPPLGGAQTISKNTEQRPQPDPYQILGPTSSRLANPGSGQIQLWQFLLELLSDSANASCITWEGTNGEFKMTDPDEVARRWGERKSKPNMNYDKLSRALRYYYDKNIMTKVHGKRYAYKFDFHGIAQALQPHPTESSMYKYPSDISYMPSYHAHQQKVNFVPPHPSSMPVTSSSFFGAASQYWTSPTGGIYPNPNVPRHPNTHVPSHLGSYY
Method in brief: (§1)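 The binding signal reported is, for every hexamer, its read frequency for a factor over its read frequency for the tag-only sample. Reads came from pools of yeast-expressed, GST-fused human transcription factors on glutathione beads, barcoded with DNA and mixed with that sample, which were incubated with 200 nmole of a random double-stranded 16-mer DNA library in Tris/NaCl/DTT/glycerol buffer at room temperature for 30 min. After washing, the pools were crosslinked with 0.1% formaldehyde, proximity-ligated with BsaI/T4 ligase for 1 h at 37 °C, PCR-amplified and sequenced on an Illumina NextSeq500.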

ELK1 = molecular target: T2, ELK1 (Homo sapiens, UniProt P19419 1-428)
T2 sequence: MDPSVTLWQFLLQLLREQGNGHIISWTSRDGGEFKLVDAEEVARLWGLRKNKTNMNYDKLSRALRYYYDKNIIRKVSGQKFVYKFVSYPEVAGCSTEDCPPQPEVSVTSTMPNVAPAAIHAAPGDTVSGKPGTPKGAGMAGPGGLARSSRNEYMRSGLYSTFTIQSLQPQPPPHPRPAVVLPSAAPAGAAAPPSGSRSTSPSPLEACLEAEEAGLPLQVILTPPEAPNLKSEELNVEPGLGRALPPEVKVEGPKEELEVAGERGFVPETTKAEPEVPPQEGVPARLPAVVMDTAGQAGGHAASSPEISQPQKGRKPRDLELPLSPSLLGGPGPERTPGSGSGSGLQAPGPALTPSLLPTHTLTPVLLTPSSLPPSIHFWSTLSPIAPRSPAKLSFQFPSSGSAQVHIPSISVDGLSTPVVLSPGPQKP
Method in brief: as §1

GABPA = molecular target: T3, GABPA (Homo sapiens, UniProt Q06546 1-454)
T3 sequence: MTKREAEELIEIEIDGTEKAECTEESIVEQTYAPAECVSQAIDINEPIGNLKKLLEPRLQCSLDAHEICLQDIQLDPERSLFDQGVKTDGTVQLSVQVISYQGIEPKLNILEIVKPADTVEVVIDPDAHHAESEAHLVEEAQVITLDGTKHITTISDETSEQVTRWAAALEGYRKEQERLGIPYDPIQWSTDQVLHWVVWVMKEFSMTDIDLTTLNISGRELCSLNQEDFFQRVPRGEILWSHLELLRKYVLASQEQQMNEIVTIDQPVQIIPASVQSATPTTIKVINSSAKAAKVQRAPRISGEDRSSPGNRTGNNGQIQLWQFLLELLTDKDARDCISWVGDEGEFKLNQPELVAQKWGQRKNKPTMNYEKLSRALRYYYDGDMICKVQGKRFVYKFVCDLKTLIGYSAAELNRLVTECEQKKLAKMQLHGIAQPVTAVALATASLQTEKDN
Method in brief: as §1

ERG = molecular target: T4, ERG (Homo sapiens, UniProt P11308 1-479)
T4 sequence: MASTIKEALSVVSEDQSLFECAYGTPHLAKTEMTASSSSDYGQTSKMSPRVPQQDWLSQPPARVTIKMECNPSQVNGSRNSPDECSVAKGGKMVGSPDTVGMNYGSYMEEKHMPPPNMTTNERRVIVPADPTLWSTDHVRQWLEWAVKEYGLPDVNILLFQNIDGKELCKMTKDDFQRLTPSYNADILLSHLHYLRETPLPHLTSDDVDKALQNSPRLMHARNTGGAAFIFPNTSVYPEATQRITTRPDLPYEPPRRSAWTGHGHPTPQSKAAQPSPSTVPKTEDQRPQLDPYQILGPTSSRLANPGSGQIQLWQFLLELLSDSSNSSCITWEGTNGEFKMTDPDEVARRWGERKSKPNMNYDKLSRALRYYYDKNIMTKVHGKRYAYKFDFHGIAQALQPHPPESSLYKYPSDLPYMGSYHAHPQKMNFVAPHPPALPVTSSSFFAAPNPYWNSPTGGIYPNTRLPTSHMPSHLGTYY
Method in brief: as §1

ELF1 = ELF1 (Homo sapiens, UniProt P32519 1-619)
Chain of ELF1 (P32519 whole entry): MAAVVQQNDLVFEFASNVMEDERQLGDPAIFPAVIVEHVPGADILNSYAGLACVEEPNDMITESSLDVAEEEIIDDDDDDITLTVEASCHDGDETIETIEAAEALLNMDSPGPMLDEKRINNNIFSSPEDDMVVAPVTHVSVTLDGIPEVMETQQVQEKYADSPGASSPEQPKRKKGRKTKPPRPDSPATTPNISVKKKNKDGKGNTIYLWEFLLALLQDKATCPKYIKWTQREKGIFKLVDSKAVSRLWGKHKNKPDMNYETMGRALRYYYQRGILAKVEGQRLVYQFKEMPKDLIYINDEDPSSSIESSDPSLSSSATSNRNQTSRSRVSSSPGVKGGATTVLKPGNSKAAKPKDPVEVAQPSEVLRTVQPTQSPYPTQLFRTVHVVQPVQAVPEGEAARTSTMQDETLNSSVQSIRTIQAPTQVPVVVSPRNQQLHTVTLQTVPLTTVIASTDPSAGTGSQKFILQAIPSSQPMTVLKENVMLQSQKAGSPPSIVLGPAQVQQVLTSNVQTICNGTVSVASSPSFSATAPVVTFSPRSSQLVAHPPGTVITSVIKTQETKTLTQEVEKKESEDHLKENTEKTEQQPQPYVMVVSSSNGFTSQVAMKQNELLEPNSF
Method in brief: as §1

EHF = molecular target: T5, EHF (Homo sapiens, UniProt Q9NZC4 1-300)
T5 sequence: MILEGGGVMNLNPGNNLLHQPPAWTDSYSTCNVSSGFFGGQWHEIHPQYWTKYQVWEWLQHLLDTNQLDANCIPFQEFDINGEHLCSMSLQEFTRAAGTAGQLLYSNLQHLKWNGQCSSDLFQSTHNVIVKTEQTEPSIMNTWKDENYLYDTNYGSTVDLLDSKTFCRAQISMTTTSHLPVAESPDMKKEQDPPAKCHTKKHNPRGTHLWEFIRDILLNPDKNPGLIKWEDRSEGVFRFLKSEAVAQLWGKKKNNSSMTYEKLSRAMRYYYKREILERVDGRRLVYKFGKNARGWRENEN
Method in brief: as §1

SPI1 = SPI1 (Homo sapiens, UniProt P17947 1-270)
Method in brief: as §1

SPIB = SPIB (Homo sapiens, UniProt Q01892 1-262)
Chain of SPIB (Q01892 whole entry): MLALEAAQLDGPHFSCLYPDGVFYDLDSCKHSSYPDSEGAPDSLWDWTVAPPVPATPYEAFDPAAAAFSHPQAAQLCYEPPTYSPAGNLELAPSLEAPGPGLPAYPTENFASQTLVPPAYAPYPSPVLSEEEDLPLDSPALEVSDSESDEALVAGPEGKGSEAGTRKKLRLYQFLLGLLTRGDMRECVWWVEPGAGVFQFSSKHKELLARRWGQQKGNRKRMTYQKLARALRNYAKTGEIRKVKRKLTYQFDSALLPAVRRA
Method in brief: as §1

ELK3 = molecular target: T6, ELK3 (Homo sapiens, UniProt P41970 1-407)
T6 sequence: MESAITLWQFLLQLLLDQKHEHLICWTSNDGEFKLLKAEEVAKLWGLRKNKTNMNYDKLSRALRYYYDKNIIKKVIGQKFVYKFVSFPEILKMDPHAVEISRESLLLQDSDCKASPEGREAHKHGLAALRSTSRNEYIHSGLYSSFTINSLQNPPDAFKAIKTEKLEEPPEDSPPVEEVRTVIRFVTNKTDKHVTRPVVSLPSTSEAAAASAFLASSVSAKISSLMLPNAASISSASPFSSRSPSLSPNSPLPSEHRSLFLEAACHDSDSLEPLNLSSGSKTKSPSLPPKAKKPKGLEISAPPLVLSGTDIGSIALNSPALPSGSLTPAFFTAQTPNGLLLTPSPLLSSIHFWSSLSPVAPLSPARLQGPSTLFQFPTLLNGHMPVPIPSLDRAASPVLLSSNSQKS
Method in brief: as §1

TTCATG
binding signal (FLI1): 1.35 fold enrichment (6-mer frequency, TF over GST control) | binding signal (ELK1): 1.26 fold enrichment (6-mer frequency, TF over GST control) | binding signal (GABPA): 1.35 fold enrichment (6-mer frequency, TF over GST control) | binding signal (ERG): 1.28 fold enrichment (6-mer frequency, TF over GST control) | binding signal (ELF1): 1.33 fold enrichment (6-mer frequency, TF over GST control) | binding signal (EHF): 1.29 fold enrichment (6-mer frequency, TF over GST control) | binding signal (SPI1): 1.32 fold enrichment (6-mer frequency, TF over GST control) | binding signal (SPIB): 1.34 fold enrichment (6-mer frequency, TF over GST control) | binding signal (ELK3): 1.22 fold enrichment (6-mer frequency, TF over GST control)

ACTAGC
binding signal (FLI1): 1.23 fold enrichment (6-mer frequency, TF over GST control) | binding signal (ELK1): 1.18 fold enrichment (6-mer frequency, TF over GST control) | binding signal (GABPA): 1.26 fold enrichment (6-mer frequency, TF over GST control) | binding signal (ERG): 1.21 fold enrichment (6-mer frequency, TF over GST control) | binding signal (ELF1): 1.15 fold enrichment (6-mer frequency, TF over GST control) | binding signal (EHF): 1.11 fold enrichment (6-mer frequency, TF over GST control) | binding signal (SPI1): 1.28 fold enrichment (6-mer frequency, TF over GST control) | binding signal (SPIB): 1.22 fold enrichment (6-mer frequency, TF over GST control) | binding signal (ELK3): 1.1 fold enrichment (6-mer frequency, TF over GST control)

TATGAA
binding signal (FLI1): 1.18 fold enrichment (6-mer frequency, TF over GST control) | binding signal (ELK1): 1.17 fold enrichment (6-mer frequency, TF over GST control) | binding signal (GABPA): 1.21 fold enrichment (6-mer frequency, TF over GST control) | binding signal (ERG): 1.14 fold enrichment (6-mer frequency, TF over GST control) | binding signal (ELF1): 1.18 fold enrichment (6-mer frequency, TF over GST control) | binding signal (EHF): 1.12 fold enrichment (6-mer frequency, TF over GST control) | binding signal (SPI1): 1.19 fold enrichment (6-mer frequency, TF over GST control) | binding signal (SPIB): 1.17 fold enrichment (6-mer frequency, TF over GST control) | binding signal (ELK3): 1.16 fold enrichment (6-mer frequency, TF over GST control)

ACTTCG
binding signal (FLI1): 1.38 fold enrichment (6-mer frequency, TF over GST control) | binding signal (ELK1): 1.38 fold enrichment (6-mer frequency, TF over GST control) | binding signal (GABPA): 1.46 fold enrichment (6-mer frequency, TF over GST control) | binding signal (ERG): 1.47 fold enrichment (6-mer frequency, TF over GST control) | binding signal (ELF1): 1.33 fold enrichment (6-mer frequency, TF over GST control) | binding signal (EHF): 1.3 fold enrichment (6-mer frequency, TF over GST control) | binding signal (SPI1): 1.44 fold enrichment (6-mer frequency, TF over GST control) | binding signal (SPIB): 1.39 fold enrichment (6-mer frequency, TF over GST control) | binding signal (ELK3): 1.49 fold enrichment (6-mer frequency, TF over GST control)

TCACGA
binding signal (FLI1): 1.09 fold enrichment (6-mer frequency, TF over GST control) | binding signal (ELK1): 1.19 fold enrichment (6-mer frequency, TF over GST control) | binding signal (GABPA): 1.09 fold enrichment (6-mer frequency, TF over GST control) | binding signal (ERG): 1.1 fold enrichment (6-mer frequency, TF over GST control) | binding signal (ELF1): 1.13 fold enrichment (6-mer frequency, TF over GST control) | binding signal (EHF): 1.21 fold enrichment (6-mer frequency, TF over GST control) | binding signal (SPI1): 1.06 fold enrichment (6-mer frequency, TF over GST control) | binding signal (SPIB): 1.04 fold enrichment (6-mer frequency, TF over GST control) | binding signal (ELK3): 1.21 fold enrichment (6-mer frequency, TF over GST control)

TGTTCC
binding signal (FLI1): 1.69 fold enrichment (6-mer frequency, TF over GST control) | binding signal (ELK1): 1.61 fold enrichment (6-mer frequency, TF over GST control) | binding signal (GABPA): 1.74 fold enrichment (6-mer frequency, TF over GST control) | binding signal (ERG): 1.68 fold enrichment (6-mer frequency, TF over GST control) | binding signal (ELF1): 1.66 fold enrichment (6-mer frequency, TF over GST control) | binding signal (EHF): 1.83 fold enrichment (6-mer frequency, TF over GST control) | binding signal (SPI1): 1.81 fold enrichment (6-mer frequency, TF over GST control) | binding signal (SPIB): 1.8 fold enrichment (6-mer frequency, TF over GST control) | binding signal (ELK3): 1.5 fold enrichment (6-mer frequency, TF over GST control)

CGTTTT
binding signal (FLI1): 1.16 fold enrichment (6-mer frequency, TF over GST control) | binding signal (ELK1): 1.16 fold enrichment (6-mer frequency, TF over GST control) | binding signal (GABPA): 1.34 fold enrichment (6-mer frequency, TF over GST control) | binding signal (ERG): 1.36 fold enrichment (6-mer frequency, TF over GST control) | binding signal (ELF1): 1.17 fold enrichment (6-mer frequency, TF over GST control) | binding signal (EHF): 1.27 fold enrichment (6-mer frequency, TF over GST control) | binding signal (SPI1): 1.29 fold enrichment (6-mer frequency, TF over GST control) | binding signal (SPIB): 1.32 fold enrichment (6-mer frequency, TF over GST control) | binding signal (ELK3): 1.12 fold enrichment (6-mer frequency, TF over GST control)

TACTCA
binding signal (FLI1): 1.14 fold enrichment (6-mer frequency, TF over GST control) | binding signal (ELK1): 1.24 fold enrichment (6-mer frequency, TF over GST control) | binding signal (GABPA): 1.2 fold enrichment (6-mer frequency, TF over GST control) | binding signal (ERG): 1.19 fold enrichment (6-mer frequency, TF over GST control) | binding signal (ELF1): 1.19 fold enrichment (6-mer frequency, TF over GST control) | binding signal (EHF): 1.3 fold enrichment (6-mer frequency, TF over GST control) | binding signal (SPI1): 1.14 fold enrichment (6-mer frequency, TF over GST control) | binding signal (SPIB): 1.36 fold enrichment (6-mer frequency, TF over GST control) | binding signal (ELK3): 1.2 fold enrichment (6-mer frequency, TF over GST control)

Reference: paper PMC7862700, “An all-to-all approach to the identification of sequence-specific readers for epigenetic DNA modifications on cytosine”
